Records with an inconclusive call do not appear. The source made the active and inactive calls. The calls were made as follows: active = hit-call score of the fitted dose curve at least 0.9, where 1 is the maximum; inconclusive = response in the unintended direction; inactive = score below 0.9.

The assay is described as follows: ATG_M_32_TRANS: Attagene TRANS-FACTORIAL HepG2 Assay for M32 Transcription Factor (Internal Marker) (AID 2282984). The settings on record: HepG2 Attagene TRANS M32 internal marker reporter. How it is done:
ATG_TRANS is a cell-based, multiplexed-readout assay that uses HepG2, a human liver cell line, with measurements taken at 24 hours after chemical dosing in a 24-well plate.ATG_M_32_TRANS is one of 30 assay component(s) measured or calculated from the ATG_TRANS assay. It is designed to make measurements of mRNA induction, a form of inducible reporter, as detected with fluorescence intensity signals by Reverse transcription polymerase chain reaction (RT-PCR) and Capillary electrophoresis technology.Data from the assay component ATG_M_32_TRANS was analyzed into 1 assay endpoint. This assay endpoint, ATG_M_32_TRANS, was analyzed in the positive analysis fitting direction relative to DMSO as the negative control and baseline of activity. Using a type of inducible reporter, measures of mRNA for gain-of-signal activity can be used to understand the background control at the transcription factor-level as they relate to the gene . Furthermore, this assay endpoint can be referred to as a secondary readout, because this assay has produced multiple assay endpoints where this one serves a background control function. To generalize the intended target to other relatable targets, this assay endpoint is annotated to the background measurement intended target family, where the subfamily is internal marker.
Human liver HepG2 cells are transiently transfected with multiple reporter transcription units (MRTUs) in 6-well plates using FuGene 6 reagent (Roche; 3 ml FuGene/1 mg DNA). The MRTU constructs are regulated by a cis-regulating element (promoter). […] A major difference between the CIS and TRANS system is that in CIS activities of endogenous TFs are measured, whereas the TRANS assay evaluates changes in activities of exogenous, chimeric NR-Gal4 proteins. […] At the end of 24 hour incubation, total RNA was isolated using TriZol reagent (Invitrogen). The isolated RNA is then reverse-transcribed using oligo(dT) primer and Mo-MLV reverse transcriptase (Invitrogen) with DNAse I (Ambion) treatment for 30 min. The one-tenth of the produced cDNA was amplified by PCR using Taq DNA polymerase (Invitrogen) and two reporter sequence-specific primers. The PCR products were fluorescently labeled by primer extension with 6-arboxyfluorescein (6-FAM) 5'-labeled reporter sequence-specific primer (2 min at 95 C, 20 s at 68 C and 10 min at 72 C) and these products were digested with 5U of HpaI (New England Biolabs) for 2h at 37 C. The fragments were purified using Qiaquick PCR columns (Qiagen), analyzed on an ABI 3130xL genetic analyzer (Applied Biosystems) with peak positions identified by using a set of X-rhodamine (ROX)-labeled MapMarker1000 molecular weight standards (BioVentures). The raw capillary electrophoresis data was processed using Attagraph software (Attagene).
With `Oc1ccc(Cl)cc1`, the call was inactive.
As for `ClC1=C(Cl)[C@]2(Cl)[C@@H]3[C@@H](Cl)[C@H](Cl)C[C@@H]3[C@@]1(Cl)C2(Cl)Cl`, the entry is “inactive”; as for `C=CCc1ccc(OC(=O)Cc2ccccc2)c(OC)c1`, “inactive”.
Consider `CC(C)C(=O)Cl`, for which the result was inactive.
To `CCOC(=O)N(C)N=O` belongs “inactive”; to `Oc1ccc(C2(c3ccc(O)cc3)c3ccccc3-c3ccccc32)cc1`, “inactive”; to `C=CC(=O)OCCCCOC(=O)C=C`, “inactive”.
As for `C[C@]12CC[C@H]3[C@@H](CC[C@@]45O[C@@H]4C(O)=C(C#N)C[C@]35C)[C@@H]1CC[C@@H]2O`, the entry is “inactive”; as for `CN(C)CCC#N`, “inactive”.
Take `O=[N+]([O-])c1ccc(Cl)cc1`: the call was inactive.
As for `COc1cc(OC)nc(Oc2cccc(Oc3nc(OC)cc(OC)n3)c2C(=O)O)n1`, the entry is “inactive”; as for `BrCBr`, “inactive”.
To `CC=Cc1ccc2c(c1)OCO2` belongs “inactive”.
`O=P1(NCCCl)OCCCN1CCCl` (stereo not given): the call was inactive.
As for `Cl/C=C\CCl`, the entry is “inactive”.
To `CCC(C)c1cc(C(C)(C)C)cc(-n2nc3ccccc3n2)c1O` (stereo not given) belongs “inactive”.
As for `COC(C)(C)CCC[C@H](C)C/C=C/C(C)=C/C(=O)OC(C)C`, the entry is “inactive”; as for `O=S(=O)(c1ccccc1)c1ccccc1`, “inactive”; as for `C[C@]12CC[C@H](O)C[C@H]1CC[C@@H]1[C@@H]2C[C@@H](O)[C@]2(C)[C@@H](C3=CC(=O)OC3)CC[C@]12O`, “inactive”.
`C=CC(=O)OC`: the result was inactive.
As for `c1ccc(Nc2ccc3ccccc3c2)cc1`, the entry is “inactive”; as for `CCC(C)c1cc([N+](=O)[O-])cc([N+](=O)[O-])c1OC(=O)C=C(C)C` (stereo not given), “inactive”; as for `CCOP(=O)(OCC)OCC`, “inactive”.
To `N#Cc1cc(I)c(O)c(I)c1` belongs “inactive”.
For `CC(C)C#N`, the call was inactive.
To `C[N+](=O)[O-]` belongs “inactive”.
To `CC(C)(C)C(=O)CCl` belongs “inactive”; to `O=C(O)COc1ccccc1`, “inactive”; to `CCC[N+](=O)[O-]`, “inactive”.
With `CCOC(=O)NC(=S)Nc1ccccc1NC(=S)NC(=O)OCC`, the molecule was classed as inactive.
As for `CC(Cc1ccc(C(C)(C)C)cc1)CN1C[C@@H](C)O[C@@H](C)C1` (stereo not given in full), the entry is “inactive”.
On to `CCCCOP(=O)(O)OCCCC`, for which the result was inactive.
Regarding `CCCC=NO`, the molecule was called inactive.
For `Nc1ccc(Cl)c(Cl)c1`, the outcome was inactive.
To `Clc1ccc(-c2ccccc2)cc1` belongs “inactive”; to `CCOC(=O)C1OC1(C)c1ccccc1` (stereo not given), “inactive”; to `CC(C)[C@@H](C(=O)O[C@@H](C#N)c1cccc(Oc2ccccc2)c1)c1ccc(Cl)cc1`, “inactive”.
To `CC(C)CCCCCCCOP(=O)(Oc1ccccc1)Oc1ccccc1` belongs “inactive”; to `C=COCCCl`, “inactive”.
Regarding `CCCCCCCCCCCCCCCC[N+](C)(C)C`, the result was inactive.
